A selection: hits, their analogues and other compounds. The true share with any hit is near 3.3%.
AmpC inh no detg = inhibitors of E. coli AmpC beta-lactamase without detergent. P00811. Potency, µM (doses to about 57.1 µM), usual class: inhibitors. AmpC nitrocefin hydrolysis, absorbance 480 nm, 0.0001% Triton. 330,000 compounds, 0.52% hits. AID 485341; note: nearly all actives have a fitted effect of over 20% in size
Target sequence (P00811 whole entry, looked up): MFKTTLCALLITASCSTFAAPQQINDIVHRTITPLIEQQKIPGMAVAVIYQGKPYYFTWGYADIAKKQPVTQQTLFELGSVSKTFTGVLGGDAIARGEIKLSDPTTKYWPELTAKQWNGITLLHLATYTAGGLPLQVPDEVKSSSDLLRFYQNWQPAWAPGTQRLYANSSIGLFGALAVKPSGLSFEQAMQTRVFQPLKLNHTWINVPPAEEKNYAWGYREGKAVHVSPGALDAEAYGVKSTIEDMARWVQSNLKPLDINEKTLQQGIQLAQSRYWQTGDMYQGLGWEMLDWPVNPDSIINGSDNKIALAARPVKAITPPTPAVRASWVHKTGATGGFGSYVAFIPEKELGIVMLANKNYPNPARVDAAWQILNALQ
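AmpC (5.3 nM in the dispensed reagent) in 20 mM phosphate pH 7.0 with 0.01% (detergent screen) or 0.0001% Triton X-100 was preincubated with compounds for 15 min at room temperature. Nitrocefin was then added from an 800 uM solution, and hydrolysis was followed at 480 nm.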
SARS PLP yeast = blocks SARS-CoV papain-like protease in a yeast assay | S. cerevisiae expressing SARS-CoV PLpro, growth rescue | Potency, µM (highest dose often 32.9 µM), most hits filed as activators | 330,000 compounds, 0.19% hits | AID 485353; calls by dose curve; note: nearly all actives have a fitted effect of over 55% in size
Sm TGR inh = S. mansoni TGR enzyme inhibition. Q962Y6. purified TGR, DTNB reduction, TNB absorbance 405 nm. Potency, µM (top dose mostly 114 µM), hits mostly inhibitors. 360,000 compounds, 3% hits; note: nearly all actives have a fitted effect of over 60% in size
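First, TGR (20 nM dispensed) and NADPH were mixed with compound. Second, a 15 min room-temperature incubation followed. Third, further NADPH and then DTNB were added to start the reaction. Finally, TNB absorbance was monitored kinetically.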
RE007 growth inh = less growth of the S. pombe RE007 Vpr strain. S. pombe RE007 Vpr strain, BacTiter-Glo ATP luminescence, 24 h. Potency, µM (top dose mostly 92.2 µM), usual class: inhibitors. 360,000 compounds, 0.21% hits; active = well fitted falling curve with a large enough effect; inconclusive = small, poorly fitted or top-dose-only effect; inactive = no such curve, though single readings can be large or run the other way; note: nearly all actives have a fitted effect of over 50% in size
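Fission yeast strain RE007, carrying one chromosomally integrated HIV-1 vpr copy, was seeded at OD 0.01 in PMG+AL medium with 23 nL pinned compound. After 24 h at 30 °C and 99% humidity, viability was read by BacTiter-Glo luminescence.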
AmpC detergent = blocks E. coli AmpC beta-lactamase in detergent assay; AmpC hydrolysis of nitrocefin, absorbance 480 nm, 0.01% Triton; Potency, µM (series often up to 114 µM), actives largely listed as inhibitors; 370,000 compounds, 0.041% hits; note: nearly all actives have a fitted effect of over 25% in size
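20 mM phosphate pH 7.0 + 0.01% (detergent screen) or 0.0001% Triton X-100; 5.3 nM AmpC reagent; cpd preinc 15 min RT; nitrocefin (800 uM stock) to start; A480 q20 s × 4 min; Activity was normalised to no-enzyme and no-compound control wells.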
TbPYK inhibitor = blocks Trypanosoma brucei pyruvate kinase; Q57TT1; TbPYK enzyme, Kinase-Glo Plus ATP luminescence, 45 min; Potency, µM (titrated, usually from 76.8 µM), usual class: inhibitors; 410,000 compounds, 0.12% hits; AID 624173; note: nearly all actives have a fitted effect of over 50% in size
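Assay buffer: 50 mM TEA pH 7.2, 100 mM KCl, 10 mM MgCl2, 0.05% BSA, 0.01% Tween-20. Pyruvate kinase from T. brucei plus substrate met compound, then ADP (130 uM final). Luminescence was read post 45 min RT.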
A number is an active result; i = inactive; ? = inconclusive; nt = no result shown; [ ] = another dose, or the depositor's remark. Unless noted, calls come from the whole dose curve; as a rule, active = well fitted curve in the direction sought with a large enough effect; inconclusive = small, poorly fitted or top-dose-only effect, or another doubt; inactive = no such curve, though single readings can be large; an effect the other way counts as inactive or inconclusive.

SMILES	AmpC inh no detg	SARS PLP yeast	Sm TGR inh	RE007 growth inh	AmpC detergent	TbPYK inhibitor
CCC(CC)c1nn2c(=O)cc(COc3ccc(NC(=O)c4ccccc4C)cc3)nc2s1	nt	nt	i	nt	i	i
N#Cc1c(-c2cccnc2)c2c([nH]c1=S)CCCC2	i	i	i	i	i	?
COc1ccc(OC)c(NC(=O)c2cc3c(=O)oc4ccccc4c3s2)c1	nt	nt	i	nt	i	i
CSc1cccc(NC(=S)N2CCC(N(C)C3CCCCC3C)CC2)c1 (stereo not given)	i	i	22.4µM	i	i	i
O=C(Nc1ccc(N2CCCC2)c(Cl)c1)c1cccnc1	i	i	50.1µM	i	?	i
COc1cc(/C=C/C(=O)O)cc(S(=O)(=O)NCCCO)c1OC	i	i	i	i	i	i
OCCCc1nc2n(n1)C(c1cccs1)C=C(c1ccc(Br)cc1)N2 (stereo not given)	i	i	25µM	nt	i	nt
CCOC(=O)N1CCC(NC(=O)c2ccc3c(c2)N(Cc2ccc(Cl)cc2)C(=O)c2ccccc2S3(=O)=O)CC1	nt	nt	i	nt	i	i
COc1ccc(N2C(=O)/C(=C/c3ccc(N(C)C)o3)C(=O)NC2=S)cc1	i	i	?	i	i	?
COc1ccc(-c2sc3ccccc3c2C#CC2(O)CCCCC2)cc1	i	i	i	i	i	i
CC(=O)N1N=C(c2ccccc2)OC1c1ccc([N+](=O)[O-])s1 (stereo not given)	i	i	32µM	35µM	i	i
CN1CCN(Cc2cc(C(C)(C)C)c(O)c(C(C)(C)C)c2)CC1	i	i	3.5µM	i	i	i
COc1ccc(-c2[nH]c(-c3cccc(OC)c3)nc2SCC(=O)NCc2ccco2)cc1	10µM	i	i	i	i	i
CCOC(=O)c1ccccc1NC(=O)N1CCCN(S(=O)(=O)c2ccc3c(ccn3CC)c2)CC1	nt	nt	i	nt	i	i
CC(=O)Nc1cccc(-n2cc3c(c2-c2ccccc2Cl)c(=O)n(C)c(=O)n3C)c1	nt	nt	i	nt	i	i
Cc1ccc(C2/C(=C(\O)c3c(C)nc4c(C)cccn34)C(=O)C(=O)N2CCN(C)C)o1 (stereo not given)	nt	nt	nt	i	nt	i
CCCOc1ccc(-c2nn(-c3ccccc3)cc2C2NC(=O)NC(C)=C2C(=O)OC(C)C)cc1 (stereo not given)	nt	nt	i	nt	i	i
CCn1c(C(=O)N2CCCC(C(=O)NCCc3ccc(C)cc3)C2)cc2sccc21 (stereo not given)	i	i	i	i	i	35.5µM
CCOc1ccc(C(=O)NCC(=O)OCc2cc(C(C)=O)ccc2OC)cc1	i	i	7.08µM	i	i	i
COC(=O)C1=C(C)NC(=O)/C1=C\N(C)C	i	i	25µM	i	i	i
Cc1cccc(C(=O)N2CCCC(N3CCN(c4cccc(Cl)c4)CC3)C2)n1 (stereo not given)	i	i	i	i	i	i
COc1ccc(C(C)=O)cc1COC(=O)CNC(=O)c1ccc(F)cc1	i	i	?	i	i	i
COC(=O)CN1C(=O)CSc2ccc(S(=O)(=O)Nc3cccc(C)c3C)cc21	nt	nt	i	nt	i	i
Cc1ccc(C(=O)CCC(=O)CCC(=O)O)cc1	nt	nt	nt	i	nt	i
COc1ccccc1/C=C1\C(=O)NC(=S)N(c2ccccc2)C1=O	i	i	8.9µM	i	i	?
SMILES	AmpC inh no detg	SARS PLP yeast	Sm TGR inh	RE007 growth inh	AmpC detergent	TbPYK inhibitor
CCOc1ccc(C2CC(=O)Nc3nc(SCc4ccccc4C)[nH]c(=O)c32)cc1OC (stereo not given)	nt	nt	i	nt	i	i
CC1(C)CC(=O)C(C2C3=C(CC(C)(C)CC3=O)Oc3ccccc32)C(=O)C1 (stereo not given)	i	i	5µM	i	i	i
Cc1ccc(-c2nc(S(=O)(=O)c3ccc(C)cc3)c(SCC(N)=O)o2)cc1	i	i	i	i	i	i
COc1ccccc1N1CCN(Cc2ccc(Br)cc2)CC1	i	i	35.5µM	i	i	i
COC(=O)C1=C(C)N(c2ccc(OC)c(OC)c2)C(=O)/C1=C\c1ccco1	i	i	16µM	i	i	i
COc1cc(/C=C2/CCCC(C(=O)C(F)(F)F)=C2O)ccc1O	i	i	35µM	i	i	i
CCOC(=O)C1=C(C)N(c2ccccc2)C(=O)/C1=C\c1ccco1	i	i	45µM	i	i	i
O=C1C=CC(=O)N1c1ccccc1N1C(=O)C=CC1=O	nt	nt	nt	i	nt	?
O=C(CN1CCN(c2ccc(F)cc2)CC1)c1ccc2c(c1)OCO2	i	i	44.7µM	i	i	i
